The text below walks through data of PubChem BioAssay.

Values without a mark were called inactive. How the calls were made is not given here.

For the experiment, the target named is Pantothenate synthetase (Mycobacterium tuberculosis (strain ATCC 25618 / H37Rv)) (UniProt P9WIL5). Kind of experiment: Recombinant Mtb pantothenate synthetase (PanC) inhibitors, coupled enzyme, confirmatory (AID 375).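 Further: 0% = full reaction with vehicle and 100% = no enzyme background.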 The note with it: coupled enzyme assay; at 10 µM, hits give high values.
Pantothenate synthetase (Mycobacterium tuberculosis (strain ATCC 25618 / H37Rv)), sequence (P9WIL5 whole entry, looked up): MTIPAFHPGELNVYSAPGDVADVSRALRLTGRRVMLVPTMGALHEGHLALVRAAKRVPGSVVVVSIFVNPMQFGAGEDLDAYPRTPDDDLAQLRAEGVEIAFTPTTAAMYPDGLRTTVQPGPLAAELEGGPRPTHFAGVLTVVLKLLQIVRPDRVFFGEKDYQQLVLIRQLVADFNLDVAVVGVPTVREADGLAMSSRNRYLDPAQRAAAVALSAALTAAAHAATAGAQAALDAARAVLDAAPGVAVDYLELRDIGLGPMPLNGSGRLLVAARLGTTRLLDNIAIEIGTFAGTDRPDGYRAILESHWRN
For orientation: inhibition means the relative decrease from the control value, in per cent. On to `CCCC(=O)n1nc(-c2ccc(OC)cc2)nc1N`, for which the inhibition was 2%.

Take `O=C1CCc2cc(S(=O)(=O)N3CCC(C(=O)NCc4ccccn4)CC3)ccc2N1`: the inhibition is 0%.

Consider `COc1ccc(C(NC(=O)c2ccco2)c2ccc(OC)c(OC)c2)cc1` (stereo not given), for which the inhibition was 0%.

As to `O=C(NCCN1CCOCC1)C1CCC(=O)N1Cc1ccccc1Cl` (stereo not given), the inhibition was 0%.

Turning to `COc1cccc(C(=O)Nc2ccc(N(C)C)cc2)c1OC`, the inhibition was 8%.

Consider `CCOC(=O)c1ccccc1NC(=O)c1c(O)c2ccccc2n(CC)c1=O`, for which the inhibition is 0%.

As for `c1ccc(N2CCN(Cc3ccnc4ccccc34)CC2)cc1`, the inhibition is 2%.

On to `Cc1sc2ncnc(Oc3ccc(-n4ccnc4)cc3)c2c1C`, for which the inhibition was 4%.

As for `O=C1CCC(=O)N1OCCCOc1ccc(Br)cc1Cl`, the inhibition is 0%.

Regarding `CCC(CO)Nc1ncnc2c1cnn2-c1ccc(Cl)cc1` (stereo not given), the inhibition was 6%.

On to `O=C(c1ccc(Cl)cc1)C1CCN(C(=O)NC2CCCCC2)CC1`, for which the inhibition is 0%.

In the case of `COc1ccc(N2CCN(C(=O)CN3C(=O)C4CC=CCC4C3=O)CC2)cc1` (stereo not given), the inhibition was 0%.

Turning to `COc1ccc(-n2c(N)c(C(=O)NCc3ccco3)c3nc4ccccc4nc32)c(OC)c1`, the inhibition was 4%.

Turning to `Cc1ccc(S(=O)(=O)C2(C(=O)NC3CCCC3)CC2)cc1`, the inhibition was 9%.

Turning to `CC(=O)Oc1cccc2c1C(=O)c1c(OC(C)=O)cc(C(=O)O)cc1C2=O`, the inhibition is 2%.

Regarding `CS(=O)(=O)c1ccc2nc(NC(=O)CCC(=O)c3cccs3)sc2c1`, the inhibition was 1%.

Regarding `CCOC(=O)c1ccc(NC(=O)N2CCN(Cc3cccc(F)c3)CC2)cc1`, the inhibition is 0%.

As to `O=C1c2ccccc2C(=O)N1C/C=C/CN1C(=O)c2ccccc2C1=O`, the inhibition was 0%.

In the case of `O=C(c1ccco1)N1CCN(S(=O)(=O)c2ccc(Oc3ccccc3)cc2)CC1`, the inhibition is 0%.

For `COc1ccc(N2C(N)=C(C#N)C(c3cccnc3)C3=C2CC(C)(C)CC3=O)cc1` (stereo not given), the inhibition was 0%.

Regarding `O=C1CCC(C(=O)N(Cc2ccco2)C2(C(=O)NC3CCCC3)CCCCC2)N1` (stereo not given), the inhibition was 0%.

Take `COc1ccc(-c2nnc3sc(-c4c(OC)cccc4OC)nn23)cc1`: the inhibition is 6%.

In the case of `CNC(=O)C1C2C=CC3(O2)C1C(=O)N(C1CC1)C3C(=O)NCc1ccc(OC)cc1` (stereo not given), the inhibition is 0%.

As to `c1ccc(CNc2ccc3c(c2)ncn3C2CCCCC2)nc1`, the inhibition is 0%.

On to `CC(C)NC(=O)CSc1nc2ccccc2n1-c1ccccc1`, for which the inhibition was 1%.

With `Cc1ccccc1-c1nc(CN2CCC(C(=O)NCCCN3CCOCC3)CC2)c(C)o1`, the inhibition is 5%.

Regarding `COc1ccccc1-c1nnc(SCC(=O)NC2CCCCC2)o1`, the inhibition was 0%.

In the case of `Cn1nc(-c2ccc(C(=O)N3CCN(c4ccccc4)CC3)cc2)c2ccccc2c1=O`, the inhibition was 0%.

Consider `CCOc1ccc2c(c1)n(CO)c(=S)n2CO`, for which the inhibition is 0%.

`Cc1nn(C(=O)c2cc3sccc3[nH]2)c(C)c1C`: the inhibition is 0%.

Turning to `COc1ccccc1-c1c(C)nn2c(N3CCC4(CC3)OCCO4)cc(C)nc12`, the inhibition was 5%.

As to `O=C(O)COc1cccc(NC(=O)C2CCCO2)c1` (stereo not given), the inhibition is 0%.

Regarding `O=C(Nc1ccccc1C(=O)N1CCOCC1)c1ccncc1`, the inhibition was 0%.

As to `CCOCCCNc1ncnc2c1[nH]c1ccccc12`, the inhibition was 0%.

On to `COc1ccc(CN(Cc2cc3cc4c(cc3[nH]c2=O)OCO4)C(=O)NC2CCCCC2)cc1`, for which the inhibition was 3%.

`CCOC(=O)c1cnc(C(C)(C)C)[nH]c1=O`: the inhibition was 10%.

Consider `CS(=O)(=O)c1ccc2nc(NC(=O)c3cccs3)sc2c1`, for which the inhibition was 0%.

For the molecule `CC(=O)c1ccc(NS(=O)(=O)c2ccccc2)cc1`, the inhibition is 0%.

In the case of `O=C(Nc1nonc1NC(=O)C1CCCCC1)C1CCCCC1`, the inhibition is 0%.

Regarding `COc1ccc(OC)c(NC(=O)CS(=O)(=O)Cc2nc(-c3ccccc3C)oc2C)c1`, the inhibition was 0%.
